Experiment [1] in a line: AP1 Signaling Pathway (AID 357; active means well fitted curve in either direction with a large enough effect, not every such curve was filed as active; further: on the % scale 0 is the no-effect control and ±100 the full control effect). The settings on record: ME-180 AP-1-bla reporter, EGF-induced, beta-lactamase ratio, 5 h; at 7.69 µM (top of the series) unless noted. The gist of the method: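 AP-1-bla ME-180 cells with beta-lactamase reporter under AP-1 response element, stimulated with EC50 EGF; compounds titrated, 5 hours at 37 degrees Celsius. CCF4 read at 460/530 nm ratio; positive and negative modulators judged by AC50.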

For experiment [2], the target named is Cytochrome P450 1A2 (Homo sapiens) (UniProt P05177). The experiment is described as follows: p450-cyp1a2 (AID 410; calls by dose curve; further: potency means the concentration at half of the fitted maximal effect;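 on activity change, negative = inhibition: -100% = full effect of reference inhibitor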). The method in brief:
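20nM CYP1A2, 100uM Luciferin-ME (=Km), 100mM KPO4; cpd 10 min RT; +NADPH regen, 60 min RT; stop/detect 20 min; luminescence. Normalized to furafylline 57 uM = full inhibition.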

Experiment [3] can be described thus: NFAT Signaling Pathway (AID 444; active means well fitted curve in either direction with a large enough effect, not every such curve was filed as active;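 further: carbachol stimulus at about its EC50 of 1 µM final; on the % scale 0 is the no-effect control and ±100 the full control effect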). The settings on record: Jurkat NFAT-bla M1, carbachol, beta-lactamase ratio, 5 h; at 7.69 µM (top of the series) unless noted. The gist of the method: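 Jurkat cells with NFAT-driven β-lactamase reporter and co-expressed M1 receptor, stimulated with carbachol (final 1 uM, ~EC50), compound titration, 5 h at 37 °C. CCF4 loaded 1 h at RT; 460/530 nm ratio gave %activity and AC50.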

Experiment [4] is described as follows: Stat Signaling Pathway (AID 446; active means well fitted curve in either direction with a large enough effect, not every such curve was filed as active;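 further: ME-180 cervical cancer cells given 40 pM IL-6 alongside compound; SIE-controlled beta-lactamase reporter measured as 460/530 nm FRET emission ratio; on the % scale 0 is the no-effect control and ±100 the full control effect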). The note with it: ME-180 SIE beta-lactamase reporter, IL-6 stimulated, 5 h; at 7.69 µM (top of the series) unless noted. The gist of the method: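 FRET read-out (405 nm excitation, 460/530 nm emission) of a beta-lactamase reporter under a STAT-inducible element in ME-180 cervical carcinoma cells. Cells with compound receive 40 pM IL-6 for 5 h. Values are normalised to AC90 stimulation and AC90 JAK-inhibitor controls.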

Experiment [5] has as its target Glucocorticoid receptor (Homo sapiens) (UniProt P04150). The experiment is described as follows: GR-GFP Redistribution (AID 450;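 active means compounds whose dose series gives a full or clear partial fitted curve of increased nuclear translocation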; further: potency means the concentration at half of the fitted maximal effect). The note with it: U2OS GR-GFP nuclear translocation, laser cytometry, 2 h.
Experiment [6] has the same target. Put plainly: GR-EFC Redistribution (AID 451; calls by dose curve; further: potency means the concentration at half of the fitted maximal effect). The note with it: CHO-K1 GR-EFC translocation, beta-gal luminescence, 2 h. The method in brief: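 CHO-K1 cells expressing nuclear EA and GR-ED fragments of b-gal; compounds titrated up to 46 uM final, 2 h at 37 C. GR nuclear translocation read as complemented b-gal luminescence after 1 h RT detection.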
The target in experiment [7] is Mitogen-activated protein kinase 10 (Mus musculus) (UniProt Q61831). The experiment is described as follows: JNK3 AlphaScreen Assay (AID 530; active means well fitted curve in either direction with a large enough effect, not every such curve was filed as active;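 further: kinase came from lysate of stimulated human HepG2 cells; signal reports phosphorylation of biotinylated GST-cJun 1-79 at Ser73 with 10 µM ATP; on the % scale 0 is the no-effect control and ±100 the full control effect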). The gist of the method:
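HepG2 lysate (IL-1b/TNFa pre-activated) + biotin-GST-cJun 1-79 + anti-pSer73 cJun; cpd titration, 15 min RT; ATP 10 uM start; Tris pH 7.6, MgCl2, DTT, vanadate; beads in EDTA buffer; AlphaScreen.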
A general note: In Alpha technology, singlet oxygen from a donor bead excites a nearby acceptor bead.

The target of experiment [8] is 3',5'-cyclic-AMP phosphodiesterase 4B (Homo sapiens) (UniProt Q07343). Put plainly: qHTS Assay for Inhibitors of PDE-IV (AID 607; active means well fitted activation curve with a large enough effect in the main read-out, with a control signal flat, not every such curve was filed as active; further: % of control where 0% means no effect). The method in brief:
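Cell-based read-out of cAMP via a modified cyclic nucleotide-gated channel and membrane potential dye (535/590 nm) in HEK293 cells expressing PDE4 endogenously. Compounds tested up to 22.9 uM final; 100 uM RO 20-1724 reference.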

Experiment [9] concerns the target Guanine nucleotide-binding protein G(i) subunit alpha-1 (Homo sapiens) (UniProt P63096). The experiment is described as follows: qHTS Assay for Inhibitors of RGS12 GoLoco Motif Activity (Green Fluorophore) (AID 879).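 Further: 0% = labeled peptide with Gαi1 and full inhibition = labeled peptide alone without protein; negative values mean loss of peptide binding seen as reduced polarization.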 The method in brief: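 A drop in FITC polarization marked displacement of the FITC-tagged RGS12 GoLoco peptide (10 nM) from Gαi1 (50 nM). Compounds were incubated 10 min at room temperature in Tris pH 7.5 buffer containing 150 mM NaCl, 0.1 mM GDP and 0.05% NP40; unlabeled peptide titration served as control.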
Background: Quantitative high-throughput screening tests each substance at several concentrations.

The target of experiment [10] is Cytochrome P450 3A4 (Homo sapiens) (UniProt P08684). Put plainly: qHTS Assay for Activators of Cytochrome P450 3A4 (AID 885). Further: nearly all actives have a fitted effect of over 65% in size. The gist of the method: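 Luminescent readout of luciferin formed from 25 uM Luciferin-PPXE (KM level) by 20 nM CYP3A4 in 200 mM KPO4, with 60 min NADPH-driven reaction at room temperature after 10 min compound exposure. Ketoconazole (57 uM) defined 100% inhibition.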
Chain of Cytochrome P450 3A4 (Homo sapiens) (P08684 whole entry, looked up): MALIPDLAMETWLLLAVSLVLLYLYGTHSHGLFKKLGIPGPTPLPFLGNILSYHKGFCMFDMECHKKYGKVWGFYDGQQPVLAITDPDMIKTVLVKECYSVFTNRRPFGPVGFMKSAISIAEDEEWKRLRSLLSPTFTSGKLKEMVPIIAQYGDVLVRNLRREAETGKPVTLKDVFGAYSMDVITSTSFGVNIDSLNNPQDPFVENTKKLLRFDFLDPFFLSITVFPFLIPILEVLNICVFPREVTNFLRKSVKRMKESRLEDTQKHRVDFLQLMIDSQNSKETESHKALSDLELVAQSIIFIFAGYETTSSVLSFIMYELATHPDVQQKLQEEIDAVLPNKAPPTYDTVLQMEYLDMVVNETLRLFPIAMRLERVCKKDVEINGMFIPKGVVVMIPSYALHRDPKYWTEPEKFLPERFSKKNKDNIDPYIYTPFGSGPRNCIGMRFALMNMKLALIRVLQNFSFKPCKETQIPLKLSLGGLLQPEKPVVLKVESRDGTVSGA

A short description of experiment [11]: qHTS Assay for Identification of Small Molecule Agonists for Thrombopoietin (TPO) Signaling Pathway (AID 917). Further: on the % scale 0 is the no-effect control and ±100 the full control effect. The gist of the method: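 Human TPO receptor–transfected Ba/F3 cells (murine, IL-3-dependent) in IL-3-deficient medium; compounds plus TPO at EC50, 26 pM final; 24 hrs, 37 C; GpIIb-luciferase luminescence after 10 min RT detection.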
Experiment [12] concerns the target Muscarinic acetylcholine receptor M1 (Rattus norvegicus) (UniProt P08482). Put plainly: qHTS Assay for Antagonists of Acetylcholine Muscarinic M1 Receptor: Measurement of IP-One Response (AID 944). Further: nearly all actives have a fitted effect of over 75% in size. The gist of the method:
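Read-out: HTRF competition between d2-IP1 and Eu-cryptate anti-IP1 antibody, emission 620 and 665 nm. Stimulus was carbachol, EC80 (200 nM), for 30 min in M1-CHO cells (rat receptor), after 10 min compound pre-treatment.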

For experiment [13], the target named is Pyruvate kinase (Leishmania mexicana) (UniProt Q27686). The experiment is described as follows: qHTS Validation Assay for Inhibitors of Leishmania Mexicana Pyruvate Kinase (AID 945).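 Further: 0% = DMSO only neutral control wells.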 The gist of the method: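 The enzyme is a highly purified E451W mutant of LmPYK used at 0.2 nM. It converts 0.5 mM PEP and 0.1 mM ADP over 1 h at room temperature; product ATP is quantified by luciferase luminescence relative to DMSO controls.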
Chain of Pyruvate kinase (Leishmania mexicana) (Q27686 2-499 E452W): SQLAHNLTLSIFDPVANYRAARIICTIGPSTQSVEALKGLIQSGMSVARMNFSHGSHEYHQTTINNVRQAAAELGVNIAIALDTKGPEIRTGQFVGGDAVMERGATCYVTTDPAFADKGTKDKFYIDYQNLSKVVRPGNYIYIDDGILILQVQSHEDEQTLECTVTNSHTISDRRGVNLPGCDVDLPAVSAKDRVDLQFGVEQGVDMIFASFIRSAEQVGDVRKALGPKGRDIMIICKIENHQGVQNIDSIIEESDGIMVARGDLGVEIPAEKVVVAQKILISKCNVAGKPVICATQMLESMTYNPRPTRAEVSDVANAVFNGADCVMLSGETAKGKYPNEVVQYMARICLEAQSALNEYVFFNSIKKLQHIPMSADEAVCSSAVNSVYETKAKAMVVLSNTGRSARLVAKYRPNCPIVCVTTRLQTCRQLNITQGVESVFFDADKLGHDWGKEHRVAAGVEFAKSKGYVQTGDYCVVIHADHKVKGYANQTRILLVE

Experiment [14] has as its target Pyruvate kinase PKM (Homo sapiens) (UniProt P14618). The experiment is described as follows: qHTS Assay for Activators of Human Muscle Pyruvate Kinase (AID 954; active means well fitted curve in the direction sought with a large enough effect, not every such curve was filed as active;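 further: 0% = uninhibited enzyme and -100% = no enzyme or full thiadiazolimine inhibition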). The method in brief:
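ATP production by PKM2 detected via luciferase luminescence after 1 h room-temperature reaction (0.1 nM enzyme, PEP at Km 0.5 mM, ADP 0.1 mM, pH 7.2 imidazole buffer). Inhibition scaled to no-enzyme control; activation referenced to 0.3 nM enzyme wells.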

Experiment [15] addresses Alpha-galactosidase A (Homo sapiens) (UniProt P06280). Put plainly: Counterscreen for Glucocerebrosidase Inhibitors: qHTS Assay for Human alpha-Galactosidase at pH 4.5 (AID 992). Further: 0% is about no effect. The gist of the method:
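Fluorogenic 1536-well qHTS at pH 4.5 (citrate, Tween-20): 2 nM enzyme, 80 uM 4-MU-alpha-galactoside, 20 min room temperature, NaOH/glycine stop. Titration 0.7 nM to 77 uM, data normalized to no-enzyme and full-activity controls, Hill-fitted AC50.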

The target of experiment [16] is alpha-glucosidase (Oryza sativa, rice) (UniProt Q653V4). Put plainly: Counterscreen for Glucocerebrosidase Inhibitors: qHTS Assay for Rice alpha-Glucosidase at pH 5.0 (AID 997).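 Further: 0% = full activity with enzyme and -100% = basal without enzyme.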 The gist of the method: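 Endpoint fluorogenic assay at pH 5.0: compounds (0.7 nM to 77 uM) titrated against 4 nM rice enzyme and 400 uM 4-MU-alpha-glucoside for 20 min at room temperature; NaOH/glycine stop, read ex 365/em 440 nm, Hill-fitted AC50.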
On the technique in general: The purpose of a counterscreen is to sort out artefacts and off-target activity.

Experiment [17] addresses Lysosomal acid glucosylceramidase (Homo sapiens) (UniProt P04062). The experiment is described as follows: Glucocerebrosidase-p2 (AID 348; in the data active means potency below about 10 µM; further: potency means the concentration at half of the fitted maximal effect). The note with it: purified GBA, blue fluorogenic substrate, 40 min. The gist of the method: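 Normal human glucocerebrosidase (0.2 nM) with blue fluorogenic substrate (80 uM final) in citrate/phosphate pH 5.9 with 10mM sodium taurocholate, 0.01% tween-20; 40 min RT, NaOH/glycine stop; fluorescence Ex 365/Em 440; AC50 from a titration from 0.6 nM upwards.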

Experiment [18] in a line: qHTS Assay for Identification of Small Molecule Agonists for Hypoxia Response Element Signaling Pathway (AID 914; active means well fitted activation curve with a large enough effect in the signal ratio, with a control signal flat, not every such curve was filed as active; the % refers to the signal ratio; further: potency means the concentration at half of the fitted maximal effect). The settings on record: ME-180 (cervical carcinoma) HRE-bla reporter, beta-lactamase ratio, CoCl2, 17 h; activation: hits give high values. The method in brief:
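Cells were plated overnight, pin-dosed with compound in a titration series, co-stimulated with EC50 CoCl2 and incubated 17 hours at 37 degrees Celsius. CCF4 substrate was then loaded, and AC50 values came from the 460nm/530nm ratio.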

In experiment [19] the target is Cytochrome P450 2C9 (Homo sapiens) (UniProt P11712). Put plainly: qHTS Assay for Inhibitors and Substrates of Cytochrome P450 2C9 (AID 883). Further: potency means the concentration at half of the fitted maximal effect; nearly all actives have a fitted effect of over 60% in size. The gist of the method:
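Signal: luciferase luminescence reporting luciferin produced by CYP2C9. Conditions: 10nM enzyme, Luciferin-H 100uM at KM, 25mM KPO4, 37C, 60 min NADPH-driven reaction. Reference: 57uM sulphaphenazole as 100% inhibition.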

The target in experiment [20] is Cytochrome P450 2C19 (Homo sapiens) (UniProt P33261). Put plainly: qHTS Assay for Inhibitors and Substrates of Cytochrome P450 2C19 (AID 899). Further: potency means the concentration at half of the fitted maximal effect; nearly all actives have a fitted effect of over 60% in size. The method in brief: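 Signal comes from luciferase acting on luciferin released by CYP2C19-mediated hydroxylation of Luciferin-H EGE, 10uM (KM). Assay mix: 5nM enzyme, 50mM KPO4; 60 min at 37C with NADPH regeneration. Data normalized against 57uM ketoconazole.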

Each structure is given as a SMILES string. A number with no mark means an inactive call. Inconclusive results are not listed. Activity calls are given as the source filed them. Unless noted, the call rests on the fitted dose curve; in most records, active means well fitted curve in the direction sought with a large enough effect; inconclusive means small, poorly fitted or top-dose-only effect, or another doubt; inactive means no such curve, though single readings can be large; an effect the other way counts as inactive or inconclusive.

Chain of Cytochrome P450 1A2 (Homo sapiens) (P05177 whole entry, looked up): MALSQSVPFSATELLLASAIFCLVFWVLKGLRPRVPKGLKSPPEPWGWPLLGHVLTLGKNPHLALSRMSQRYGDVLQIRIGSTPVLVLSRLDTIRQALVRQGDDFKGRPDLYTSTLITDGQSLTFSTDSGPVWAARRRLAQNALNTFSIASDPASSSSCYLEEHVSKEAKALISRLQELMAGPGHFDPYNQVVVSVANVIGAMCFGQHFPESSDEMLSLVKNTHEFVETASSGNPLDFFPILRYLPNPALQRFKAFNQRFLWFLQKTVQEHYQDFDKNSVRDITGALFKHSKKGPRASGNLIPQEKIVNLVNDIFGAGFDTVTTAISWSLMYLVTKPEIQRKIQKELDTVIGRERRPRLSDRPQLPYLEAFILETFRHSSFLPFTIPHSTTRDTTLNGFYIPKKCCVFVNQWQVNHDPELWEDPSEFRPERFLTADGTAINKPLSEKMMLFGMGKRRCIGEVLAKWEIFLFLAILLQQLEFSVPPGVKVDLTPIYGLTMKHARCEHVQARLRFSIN
Chain of Glucocorticoid receptor (Homo sapiens) (P04150 whole entry, looked up, the tested form may be a part): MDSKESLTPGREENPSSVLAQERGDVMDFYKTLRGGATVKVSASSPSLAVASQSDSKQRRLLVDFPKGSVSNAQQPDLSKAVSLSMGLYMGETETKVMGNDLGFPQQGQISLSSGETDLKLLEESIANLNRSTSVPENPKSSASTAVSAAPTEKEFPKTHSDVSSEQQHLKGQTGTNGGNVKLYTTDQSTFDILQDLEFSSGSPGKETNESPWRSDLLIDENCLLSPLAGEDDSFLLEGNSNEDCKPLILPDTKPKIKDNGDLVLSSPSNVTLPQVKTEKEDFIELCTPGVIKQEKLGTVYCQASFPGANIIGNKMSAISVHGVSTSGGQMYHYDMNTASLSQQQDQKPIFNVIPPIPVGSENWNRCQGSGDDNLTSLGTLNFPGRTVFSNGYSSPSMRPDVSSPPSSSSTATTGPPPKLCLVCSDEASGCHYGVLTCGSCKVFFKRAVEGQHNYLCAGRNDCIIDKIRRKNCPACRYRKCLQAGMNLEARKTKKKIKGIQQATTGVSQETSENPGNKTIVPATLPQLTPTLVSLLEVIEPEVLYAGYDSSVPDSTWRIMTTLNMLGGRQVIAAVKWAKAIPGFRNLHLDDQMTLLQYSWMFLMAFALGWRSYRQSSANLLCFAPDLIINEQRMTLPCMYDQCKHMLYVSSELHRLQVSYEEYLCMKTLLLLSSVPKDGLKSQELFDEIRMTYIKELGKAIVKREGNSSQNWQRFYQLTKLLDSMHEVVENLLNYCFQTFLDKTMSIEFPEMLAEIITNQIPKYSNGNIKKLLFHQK
Chain of 3',5'-cyclic-AMP phosphodiesterase 4B (Homo sapiens) (Q07343 whole entry, looked up): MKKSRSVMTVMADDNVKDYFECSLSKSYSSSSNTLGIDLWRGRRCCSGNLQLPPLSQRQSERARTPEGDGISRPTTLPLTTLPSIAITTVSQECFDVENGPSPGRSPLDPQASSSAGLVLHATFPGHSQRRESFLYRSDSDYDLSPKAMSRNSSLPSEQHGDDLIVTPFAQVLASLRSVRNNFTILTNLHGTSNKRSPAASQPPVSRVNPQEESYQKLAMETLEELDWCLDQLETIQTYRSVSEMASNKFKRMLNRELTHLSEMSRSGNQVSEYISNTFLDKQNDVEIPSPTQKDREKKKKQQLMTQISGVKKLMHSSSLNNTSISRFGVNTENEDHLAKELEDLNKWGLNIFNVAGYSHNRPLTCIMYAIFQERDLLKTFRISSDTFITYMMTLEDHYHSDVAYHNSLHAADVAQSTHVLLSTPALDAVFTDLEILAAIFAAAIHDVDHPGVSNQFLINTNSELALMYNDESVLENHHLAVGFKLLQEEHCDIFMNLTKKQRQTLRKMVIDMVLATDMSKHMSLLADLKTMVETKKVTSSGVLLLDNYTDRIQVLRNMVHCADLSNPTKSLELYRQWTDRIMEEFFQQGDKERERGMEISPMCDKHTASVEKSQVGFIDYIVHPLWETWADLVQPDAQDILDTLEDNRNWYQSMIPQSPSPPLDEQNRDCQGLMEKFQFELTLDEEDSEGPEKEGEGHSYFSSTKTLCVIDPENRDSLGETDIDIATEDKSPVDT
Chain of Alpha-galactosidase A (Homo sapiens) (P06280 whole entry, looked up): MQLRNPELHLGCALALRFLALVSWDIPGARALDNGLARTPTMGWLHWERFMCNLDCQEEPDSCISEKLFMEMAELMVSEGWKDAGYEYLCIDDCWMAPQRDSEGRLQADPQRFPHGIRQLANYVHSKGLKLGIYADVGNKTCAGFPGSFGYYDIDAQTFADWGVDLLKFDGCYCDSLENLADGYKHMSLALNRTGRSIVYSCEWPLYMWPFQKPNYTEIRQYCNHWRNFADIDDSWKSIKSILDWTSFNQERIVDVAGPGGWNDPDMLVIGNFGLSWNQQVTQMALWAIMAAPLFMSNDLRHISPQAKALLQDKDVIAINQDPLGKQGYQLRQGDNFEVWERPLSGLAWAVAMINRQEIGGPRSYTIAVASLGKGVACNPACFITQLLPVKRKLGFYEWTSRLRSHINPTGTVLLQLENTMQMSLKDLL
Chain of Guanine nucleotide-binding protein G(i) subunit alpha-1 (Homo sapiens) (P63096 whole entry, looked up): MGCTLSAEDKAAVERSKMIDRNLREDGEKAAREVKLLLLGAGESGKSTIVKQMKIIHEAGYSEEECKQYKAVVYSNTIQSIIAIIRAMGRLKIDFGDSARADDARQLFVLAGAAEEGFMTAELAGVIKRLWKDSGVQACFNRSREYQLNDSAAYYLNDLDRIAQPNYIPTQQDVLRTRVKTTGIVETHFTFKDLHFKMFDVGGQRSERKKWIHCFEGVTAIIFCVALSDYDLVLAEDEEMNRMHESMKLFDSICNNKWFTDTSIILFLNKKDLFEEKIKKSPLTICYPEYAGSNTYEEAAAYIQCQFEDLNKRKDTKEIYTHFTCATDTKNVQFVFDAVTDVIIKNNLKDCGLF
Chain of Muscarinic acetylcholine receptor M1 (Rattus norvegicus) (P08482 whole entry, looked up): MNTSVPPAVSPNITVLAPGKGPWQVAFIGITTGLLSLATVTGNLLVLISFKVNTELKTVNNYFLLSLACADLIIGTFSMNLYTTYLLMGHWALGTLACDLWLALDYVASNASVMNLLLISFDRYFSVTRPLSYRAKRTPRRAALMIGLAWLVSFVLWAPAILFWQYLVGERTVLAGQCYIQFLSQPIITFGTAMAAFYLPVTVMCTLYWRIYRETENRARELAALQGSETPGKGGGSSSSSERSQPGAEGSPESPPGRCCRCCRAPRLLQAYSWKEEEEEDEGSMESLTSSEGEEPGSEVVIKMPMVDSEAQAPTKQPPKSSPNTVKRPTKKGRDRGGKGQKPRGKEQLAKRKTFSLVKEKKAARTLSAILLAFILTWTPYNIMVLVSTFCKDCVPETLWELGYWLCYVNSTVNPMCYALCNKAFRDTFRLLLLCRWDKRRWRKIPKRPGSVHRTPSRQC
Chain of Lysosomal acid glucosylceramidase (Homo sapiens) (P04062 whole entry, looked up): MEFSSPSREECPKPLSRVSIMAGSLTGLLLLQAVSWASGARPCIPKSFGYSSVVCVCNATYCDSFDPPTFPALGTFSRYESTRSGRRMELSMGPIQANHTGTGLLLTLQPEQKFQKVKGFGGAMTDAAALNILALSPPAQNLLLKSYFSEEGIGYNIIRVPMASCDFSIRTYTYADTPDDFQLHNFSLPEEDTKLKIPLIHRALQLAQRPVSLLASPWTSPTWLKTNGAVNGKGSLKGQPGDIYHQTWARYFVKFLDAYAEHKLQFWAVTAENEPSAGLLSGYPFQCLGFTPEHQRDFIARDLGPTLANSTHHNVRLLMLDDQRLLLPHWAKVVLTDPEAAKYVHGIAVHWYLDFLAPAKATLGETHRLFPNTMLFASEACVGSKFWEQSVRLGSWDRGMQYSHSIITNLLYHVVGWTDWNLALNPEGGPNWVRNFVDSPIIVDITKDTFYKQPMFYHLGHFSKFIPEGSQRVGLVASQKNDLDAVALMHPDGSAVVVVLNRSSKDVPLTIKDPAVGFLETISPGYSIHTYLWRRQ

Take `C[C@@H](Cc1ccccc1)Nc1ncnc2c1ncn2[C@@H]1O[C@@H](CO)[C@H](O)[C@@H]1O`: the activity change, negative = inhibition in [1] is -12.1% [at 38 µM]; in experiment [3] it was -0.283% [at 38 µM]. Also, the Potency result in experiment [2], in experiment [7], in [8], in [10], in experiment [12] and in [16] was “inactive” throughout. Also, in [4], the activity, negative = inhibition was -0.703% [at 38 µM]. Moreover, the Potency in [5] and in [6] was more than 46 µM each time. The result in experiment [9], in [11], in experiment [13], in experiment [14] and in [15] was inactive.

On to `CC(C)[C@@H]1NC(=O)[C@H](CCCCN)NC(=O)[C@H](Cc2c[nH]c3ccccc23)NC(=O)[C@H](Cc2ccc(O)cc2)NC(=O)[C@H](C)N(C)C(=O)[C@H](Cc2ccccc2)NC1=O`, for which the activity change, negative = inhibition in experiment [1] was 15.3% [at 38 µM]; in [3], -3.97% [at 38 µM]. In addition, the Potency result in [2], in experiment [7], in experiment [8], in experiment [10] and in experiment [16] was “inactive” throughout. Further, the activity, negative = inhibition in experiment [4] was -2.13% [at 38 µM]. Further, the Potency in experiment [5] and in experiment [6] was more than 46 µM in each case. Besides, the call in [9], in [11], in [14] and in experiment [15] was inactive.

On to `O=C1O/C(=C\Br)CC[C@@H]1c1cccc2ccccc12`, for which the activity change, negative = inhibition in experiment [1] is -0.931% [at 38 µM]; in experiment [3], -0.824% [at 38 µM]. In addition, the Potency result in [2], in experiment [7], in experiment [8], in experiment [10], in experiment [12] and in [16] was “inactive” throughout. The activity, negative = inhibition in [4] is 4.17% [at 38 µM]. The Potency in experiment [5] and in [6] was more than 46 µM each time. Besides, the compound was called inactive in experiment [9], in [13] and in experiment [15].

For `CN1CCN(c2ncc3nc(-c4ccccc4)c(=O)n(Cc4ccc(F)cc4)c3n2)CC1`, the Potency was more than 11.4 µM in [17], more than 9.22 µM in experiment [5], more than 46 µM in [6] and 3.16 µM (active) in experiment [18]. For the same compound, the Potency result in experiment [7] and in [8] was “inactive” in each case.

Regarding `Cc1cc(O)c(C(C)C)cc1C1(c2cc(C(C)C)c(O)cc2C)OC(=O)c2ccccc21`, the Potency in experiment [17] is more than 11.4 µM; in experiment [5], more than 46 µM; in [6], more than 9.22 µM; in experiment [19], 316 nM (active); in experiment [20], 3.16 µM (active). Besides, the Potency entry in experiment [7], in experiment [8] and in experiment [10] was “inactive” throughout.

Turning to `O=C(C[n+]1ccc2ccccc2c1)c1ccc2ccc3ccccc3c2c1`, the activity change, negative = inhibition in experiment [1] was 0.901%; in experiment [3], -15.5%. In addition, the Potency in [2] is 2.51 µM (active); in [5], more than 46 µM; in experiment [6], more than 9.22 µM. Besides, in experiment [4], the activity, negative = inhibition was 0.433%. Moreover, the Potency result in experiment [7] and in experiment [8] was “inactive” each time.
